PubChem BioAssay (EPA / NIEHS)
Results filed as inconclusive are left out. Calls of active or inactive are those of the source. How the source made its calls: active means hit-call score of the fitted dose curve at least 0.9, where 1 is the maximum; inconclusive means response in the unintended direction; inactive means score below 0.9.

Each compound was assayed against Glycogen synthase kinase-3 beta (Homo sapiens) (UniProt P49841) (assay: NVS_ENZ_hGSK3b: NovaScreen (NVS) Enzymatic Assay for human Glycogen Synthase Kinase-3 beta (GSK3b) (AID 2283165)).
In short: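 Recombinant enzyme with specific fluorescent substrate, 1 h, product separated by electrophoretic mobility shift. Primary duplicate screen at 25 uM; actives (e.g. 30% inhibition) followed in singleton concentration-response to 50 uM. Signal loss fitted versus DMSO.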

Chain of Glycogen synthase kinase-3 beta (Homo sapiens) (P49841 whole entry, looked up): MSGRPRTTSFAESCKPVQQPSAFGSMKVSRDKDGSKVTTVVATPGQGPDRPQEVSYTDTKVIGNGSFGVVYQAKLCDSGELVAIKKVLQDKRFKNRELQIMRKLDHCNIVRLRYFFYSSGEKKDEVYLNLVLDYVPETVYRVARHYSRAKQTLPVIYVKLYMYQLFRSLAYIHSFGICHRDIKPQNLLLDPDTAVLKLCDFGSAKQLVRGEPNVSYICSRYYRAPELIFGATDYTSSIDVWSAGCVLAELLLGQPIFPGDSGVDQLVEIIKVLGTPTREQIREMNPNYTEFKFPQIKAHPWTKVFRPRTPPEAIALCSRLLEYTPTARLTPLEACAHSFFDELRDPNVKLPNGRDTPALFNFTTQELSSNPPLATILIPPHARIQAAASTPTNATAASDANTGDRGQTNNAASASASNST

Q: With `Cc1cccc(N)c1N` as the compound, how does the AC50 read?
A: 27.9 µM (active)

Q: With `Nc1ccc(Cc2ccc(N)cc2)cc1` as the compound, how does the outcome read?
A: inactive

Q: `Clc1ccccc1Cl` was tested. Which outcome did it give?
A: inactive

Q: How did the outcome turn out when `CCOC(=O)[C@]1(c2ccccc2)Oc2ccccc2[C@@H]1N` was run?
A: inactive

Q: How did the outcome turn out when `CN(C)c1ccccc1` was run?
A: inactive

Q: For `O=[N+]([O-])C(Br)(CO)CO`, which outcome is on record?
A: inactive

Q: `CCN(CC)N=O` was tested. Which outcome did it give?
A: inactive

Q: `O=C(Oc1ccc(Br)cc1)N1CCN2CCC1CC2` was tested. Which outcome did it give?
A: inactive

Q: With `CN(C)c1ccc(C(=O)c2ccc(N(C)C)cc2)cc1` as the compound, how does the outcome read?
A: inactive

Q: Which AC50 does the source give for `CN(C)[C@@H]1C(=O)C(C(N)=O)=C(O)[C@@]2(O)C(=O)C3=C(O)c4c(O)cccc4[C@@](C)(O)[C@H]3C[C@@H]12` here?
A: 25 µM (active)

Q: With `Cc1ccc([N+](=O)[O-])cc1` as the compound, how does the outcome read?
A: inactive

Q: With `OCCCl` as the compound, how does the outcome read?
A: inactive

Q: Which outcome does the source give for `CCNS(=O)(=O)C(F)(F)C(F)(F)C(F)(F)C(F)(F)C(F)(F)C(F)(F)C(F)(F)C(F)(F)F` here?
A: inactive

Q: Which outcome does the source give for `Nc1ccc(N=Nc2ccccc2)cc1` here?
A: inactive

Q: For `CCN(CC)CCO`, which outcome is on record?
A: inactive

Q: For `CC(O)CCO` (configuration not stated), which outcome is on record?
A: inactive

These compounds were tested against human LYN Proto-Oncogene, Src family Tyrosine Kinase (LynA), LYN (gene 4067) (UniProt P07948) (assay: NVS_ENZ_hLynA: NovaScreen (NVS) Enzymatic Assay for human LYN Proto-Oncogene, Src family Tyrosine Kinase (LynA) (AID 2283173)).
Experimental: (§1) NVS_ENZ_hLynA is a biochemical, single-readout assay that uses extracted gene-proteins in a cell-free assay. Measurements were taken 1 hour after chemical dosing in a 384-well plate.NVS_ENZ_hLynA is one of one assay component(s) measured or calculated from the NVS_ENZ_hLynA assay. It is designed to make measurements of enzyme activity, a form of enzyme reporter, as detected with fluorescence intensity signals by Fluorescence and electrophoretic mobility shift technology.Data from the assay component NVS_ENZ_hLynA was analyzed into 1 assay endpoint. This assay endpoint, NVS_ENZ_hLynA, was analyzed in the positive analysis fitting direction relative to DMSO as the negative control and baseline of activity. Using a type of enzyme reporter, loss-of-signal activity can be used to understand changes in the enzymatic activity as they relate to the gene LYN. Furthermore, this assay endpoint can be referred to as a primary readout, because this assay has produced multiple assay endpoints where this one serves a enzymatic activity function. To generalize the intended target to other relatable targets, this assay endpoint is annotated to the kinase intended target family, where the subfamily is non-receptor tyrosine kinase.
Binding assays used specific radioligands (tritiated, iodinated) with non-radioactive competitive displacement ligands in agonist or antagonist protocols (as indicated) and various reference compounds and inhibitors to titrate specific binding to receptors and transporters. Most enzyme assays (CYPs, kinases, phosphatases, proteases, HDACs) used recombinant protein and specific substrates (fluorescence mostly, some colorimetric and radioactive) and inhibitors, followed by a biochemical separation of substrate and product. All assays for the biochemical HTS were initially run in duplicate at a single concentration (10 uM for CYP450 assays and 25 uM for all others). […]

Chain of human LYN Proto-Oncogene, Src family Tyrosine Kinase (LynA), LYN (gene 4067) (P07948 whole entry, looked up): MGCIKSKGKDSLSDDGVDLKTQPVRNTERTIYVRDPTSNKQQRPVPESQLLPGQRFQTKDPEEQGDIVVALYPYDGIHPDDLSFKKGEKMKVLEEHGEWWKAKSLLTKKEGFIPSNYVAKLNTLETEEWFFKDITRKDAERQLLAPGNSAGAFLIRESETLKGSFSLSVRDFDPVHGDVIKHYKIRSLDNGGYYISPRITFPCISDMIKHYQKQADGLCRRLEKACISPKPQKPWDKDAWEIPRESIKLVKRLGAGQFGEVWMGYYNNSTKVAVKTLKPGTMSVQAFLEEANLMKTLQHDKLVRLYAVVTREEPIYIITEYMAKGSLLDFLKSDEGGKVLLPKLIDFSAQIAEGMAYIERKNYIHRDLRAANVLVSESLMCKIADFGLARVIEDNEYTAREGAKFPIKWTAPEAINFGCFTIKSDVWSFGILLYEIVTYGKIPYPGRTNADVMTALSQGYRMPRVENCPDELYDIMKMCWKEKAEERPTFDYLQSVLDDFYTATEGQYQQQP

Q: `Clc1ccc(Cl)c(Cl)c1` was tested. Which outcome did it give?
A: inactive

Q: How did the outcome turn out when `CN(C)C(=O)Nc1ccc(Cl)cc1` was run?
A: inactive

Q: For `c1ccc(NNc2ccccc2)cc1`, which outcome is on record?
A: inactive

What follows are compounds tested against human Mitogen-Activated Protein Kinase 1 (MAPK 1), MAPK1 (gene 5594) (UniProt P28482) (assay: NVS_ENZ_hMAPK1: NovaScreen (NVS) Enzymatic Assay for human Mitogen-Activated Protein Kinase 1 (MAPK 1) (AID 2283175)).
Experimental: as §1, with “NVS_ENZ_hMAPK1” for “NVS_ENZ_hLynA”, “plate.NVS_ENZ_hMAPK1” for “plate.NVS_ENZ_hLynA”, “NVS_ENZ_hMAPK1,” for “NVS_ENZ_hLynA,”, “MAPK1.” for “LYN.”, “serine/threonine” for “non-receptor tyrosine”
(§2) Binding assays used specific radioligands (tritiated, iodinated) with non-radioactive competitive displacement ligands in agonist or antagonist protocols (as indicated) and various reference compounds and inhibitors to titrate specific binding to receptors and transporters. Most enzyme assays (CYPs, kinases, phosphatases, proteases, HDACs) used recombinant protein and specific substrates (fluorescence mostly, some colorimetric and radioactive) and inhibitors, followed by a biochemical separation of substrate and product. All assays for the biochemical HTS were initially run in duplicate at a single concentration (10 uM for CYP450 assays and 25 uM for all others). Assay-chemical combinations meeting a pre-defined threshold (e.g., 30% inhibition and other criteria defined below) were then run in singleton concentration-response format with maximum concentration of 20 uM for CYPs and 50 uM for all others. Each assay was run with positive and negative controls, and concurrent controls on every plate. The follow-up (secondary) screen tested active chemical-pairs in concentration series, as well as a few additional assays not tested in the primary screen, some selected negative inactives, and several cases re-run in the concentration series for confirmatory purposes.

Chain of human Mitogen-Activated Protein Kinase 1 (MAPK 1), MAPK1 (gene 5594) (P28482 whole entry, looked up): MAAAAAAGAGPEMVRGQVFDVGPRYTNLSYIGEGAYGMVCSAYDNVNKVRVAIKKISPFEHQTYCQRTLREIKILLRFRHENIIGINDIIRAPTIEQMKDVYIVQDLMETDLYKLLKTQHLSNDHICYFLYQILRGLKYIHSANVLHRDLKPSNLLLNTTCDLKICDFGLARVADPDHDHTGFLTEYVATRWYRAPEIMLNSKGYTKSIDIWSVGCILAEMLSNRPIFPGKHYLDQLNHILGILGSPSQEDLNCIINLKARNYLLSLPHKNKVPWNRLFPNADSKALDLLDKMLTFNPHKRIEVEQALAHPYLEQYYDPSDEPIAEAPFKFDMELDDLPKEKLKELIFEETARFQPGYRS

Q: For `O=C(Nc1ccccc1)c1ccccc1I`, which outcome is on record?
A: inactive

Q: Which AC50 does the source give for `COC(=O)Nc1nc2ccccc2[nH]1` here?
A: 46.7 µM (active)

Q: For `O=C(Oc1ccc(Br)cc1)N1CCN2CCC1CC2`, which outcome is on record?
A: inactive

Q: Which outcome does the source give for `CN(C)C(=O)Nc1ccc(Cl)cc1` here?
A: inactive

Q: `O=[N+]([O-])c1ccc(Oc2ccc(Cl)cc2Cl)cc1` was tested. Which outcome did it give?
A: inactive

The compounds below were run against Mitogen-activated protein kinase 3 (Homo sapiens) (UniProt P27361) (assay: NVS_ENZ_hMAPK3: NovaScreen (NVS) Enzymatic Assay for human Mitogen-Activated Protein Kinase 3 (MAPK 3) (AID 2283177)).
In short: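 Cell-free enzymatic assay with recombinant protein and specific substrate; fluorescence and electrophoretic mobility shift read-out 1 h after dosing. Primary screen duplicate at 25 uM; actives then run in concentration-response up to 50 uM, loss of signal versus DMSO.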

Chain of Mitogen-activated protein kinase 3 (Homo sapiens) (P27361 whole entry, looked up): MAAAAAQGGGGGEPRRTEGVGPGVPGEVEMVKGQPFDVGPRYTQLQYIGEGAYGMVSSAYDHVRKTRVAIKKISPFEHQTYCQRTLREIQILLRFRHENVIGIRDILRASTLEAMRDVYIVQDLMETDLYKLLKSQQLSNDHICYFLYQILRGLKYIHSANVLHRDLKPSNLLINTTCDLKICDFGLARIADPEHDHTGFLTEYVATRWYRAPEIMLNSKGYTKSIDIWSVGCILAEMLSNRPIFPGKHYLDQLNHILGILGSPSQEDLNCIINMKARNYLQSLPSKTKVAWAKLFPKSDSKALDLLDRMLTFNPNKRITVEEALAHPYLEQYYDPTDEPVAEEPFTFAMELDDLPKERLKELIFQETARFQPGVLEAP

Q: `COc1cc(C=O)cc2c1[C@H](COC(N)=O)[C@]1(OC(C)=O)ON2C[C@H]2[C@@H]1N2C(C)=O` was tested. Which outcome did it give?
A: inactive

Q: For `C[C@]12C=CC3=C4CCC(=O)C=C4CC[C@H]3[C@@H]1CC[C@@H]2O`, which outcome is on record?
A: inactive

Q: With `CCNS(=O)(=O)C(F)(F)C(F)(F)C(F)(F)C(F)(F)C(F)(F)C(F)(F)C(F)(F)C(F)(F)F` as the compound, how does the outcome read?
A: inactive

These compounds were tested against human MAP Kinase-Activated Protein Kinase 2 (MAPKAPK2), MAPKAPK2 (gene 9261) (UniProt P49137) (assay: NVS_ENZ_hMAPKAPK2: NovaScreen (NVS) Enzymatic Assay for human MAP Kinase-Activated Protein Kinase 2 (MAPKAPK2) (AID 2283178)).
Experimental: as §1, with “NVS_ENZ_hMAPKAPK2” for “NVS_ENZ_hLynA”, “plate.NVS_ENZ_hMAPKAPK2” for “plate.NVS_ENZ_hLynA”, “NVS_ENZ_hMAPKAPK2,” for “NVS_ENZ_hLynA,”, “MAPKAPK2.” for “LYN.”, “serine/threonine” for “non-receptor tyrosine”
as §2

Chain of human MAP Kinase-Activated Protein Kinase 2 (MAPKAPK2), MAPKAPK2 (gene 9261) (P49137 whole entry, looked up): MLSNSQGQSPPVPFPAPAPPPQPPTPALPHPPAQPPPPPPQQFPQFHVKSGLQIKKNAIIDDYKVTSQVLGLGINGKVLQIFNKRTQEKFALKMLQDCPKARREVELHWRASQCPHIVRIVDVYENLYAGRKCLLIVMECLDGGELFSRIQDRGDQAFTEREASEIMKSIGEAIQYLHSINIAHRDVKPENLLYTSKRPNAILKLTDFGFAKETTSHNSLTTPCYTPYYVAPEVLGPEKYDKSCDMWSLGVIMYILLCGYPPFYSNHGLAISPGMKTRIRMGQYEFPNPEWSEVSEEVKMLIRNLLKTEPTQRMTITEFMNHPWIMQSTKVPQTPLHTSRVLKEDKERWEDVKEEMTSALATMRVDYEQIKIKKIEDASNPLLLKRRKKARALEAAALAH

Q: `CCN(CC)N=O` was tested. Which outcome did it give?
A: inactive

Q: How did the outcome turn out when `O=C(Oc1ccc(Br)cc1)N1CCN2CCC1CC2` was run?
A: inactive

Q: Which outcome does the source give for `CC(C)N(Cc1ccccc1)C(=O)C(C)(C)C` here?
A: inactive

Q: For `Nc1ccc(Cl)cc1N`, which outcome is on record?
A: inactive

Q: With `CCCSC(=O)N(CCC)CCC` as the compound, how does the outcome read?
A: inactive
